# Experimental data as given in PubChem BioAssay (NCATS).
# Inconclusive results are not listed. Where a call stands in place of a potency, no number is given. Activity calls are given as the source filed them. The call rests on the fitted dose curve; in most records, active means well fitted inhibition curve with a large enough effect; inconclusive means small, poorly fitted or top-dose-only effect; inactive means flat fitted curve, though single readings scatter.
# Test: P-glycoprotein substrates identified in KB-8-5-11 adenocarcinoma cell line, qHTS therapeutic library screen (AID 1346987); further: nearly all actives have a fitted effect of over 65% in size
# Settings: KB-8-5-11 (P-gp overexpressing) viability, CellTiter-Glo, 72 h; series mostly up to 44.5 µM
# Summary of the method: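 Compounds are pinned in dose-response onto KB-8-5-11 cells (500 cells/well, colchicine-free medium) and left 72 h at 37 degree C. CellTiter-Glo luminescence then yields AC50 values.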
row,SMILES,Potency
1,Cc1ccc(OC[C@H](O)[C@H](C)NC(C)C)c2c1CCC2,inactive
2,Cc1ccc(-c2cn3c4c(sc3n2)CCCC4)cc1,inactive
3,O=P(O)(O)C(O)(Cc1cnc2ccccn12)P(=O)(O)O,inactive
4,CC/C(C)=C/C(=O)OC1C(OC2(C)CCC3C(C4C(C)CCC42)C3(C)C)OC(C)C(O)C1O (stereo not given),inactive
5,C/C=C(/C=C(C)/C=C/C=C/C=C(\C)C(=O)C12OC1C(O)(CCO)NC2=O)C(=O)OC (stereo not given),inactive
